Test [1] has as its system Plasmodium falciparum Sir2 (PF13_0152, Sir2A). Nature of the test: pfSir2 binders on small-molecule microarrays, primary screen, biochemical, small-molecule microarray, 635 nm fluorescence (AID 1098).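 Note: score merges spot fluorescence intensity with its signal-to-noise ratio.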 The following applies: small-molecule microarray binding, fluorescence 635 nm; higher = more signal.
A short description of test [2]: small-molecule microarray binders of probe aDKK1, primary screen, biochemical, biotinylated probe, 635/667 nm fluorescence (AID 1099).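 Note: score merges 667nm spot fluorescence with signal to noise across triplicate slides.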 To be noted: higher = more signal.
The nature of test [3]: small-molecule microarray binders of probe aCHRDL2, primary screen, biochemical, biotinylated probe, 635/667 nm fluorescence (AID 1100). To be noted: higher = more signal.
Test [4] is described as follows: splicing luciferase reporter signal modulators, primary screen, spliceosome inhibition project, cell-based, HEK293, splice +/- reporter (AID 1101).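 Note: HEK293 cells carrying a splicing-competent luciferase reporter gene; test concentration not given here.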 To be noted: luminescence, 24 h, higher = more signal, called active from +8 up or from −8 down. Background: A reporter such as luciferase makes a cellular process visible.
In test [5] the target is Fibroblast growth factor 10 (Homo sapiens) (UniProt O15520). Put plainly: FGF10 binders on small-molecule microarrays, primary screen, biochemical, small-molecule microarray, 635 nm fluorescence (AID 1102). The following applies: FGF10 binding, fluorescence 635 nm, higher = more signal.
Test [6] relates to glycogen synthase kinase-3 (GSK3A per assay name; protocol says GSK3B). Nature of the test: GSK3 binders on small-molecule microarrays, primary screen, biochemical, small-molecule microarray, 635 nm fluorescence, GSK3A (AID 1103). Note: the record names both GSK3A and GSK3B. To be noted: small-molecule microarray binding, fluorescence 635 nm; higher = more signal.
Test [7] concerns the target Epidermal growth factor receptor (Homo sapiens) (UniProt P00533). Nature of the test: EGFR binders on small-molecule microarrays, primary screen, biochemical, small-molecule microarray, 635 nm fluorescence (AID 1104).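 Note: score merges 667 nm emission intensity with spot signal to noise over triplicate slides.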 The following applies: EGFR binding, higher = more signal.
The target of test [8] is Follistatin-related protein 3 (Homo sapiens) (UniProt O95633). Put plainly: FSTL3 binders on small-molecule microarrays, primary screen, biochemical, small-molecule microarray, 635 nm fluorescence (AID 1105).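 Note: score merges emission near 667 nm and signal to noise per printed spot across three slides.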 To be noted: FSTL3 binding, higher = more signal.
Test [9] deals with Dickkopf-related protein 1 (Homo sapiens) (UniProt O94907). Put plainly: DKK1 binders on small-molecule microarrays, primary screen, biochemical, small-molecule microarray, 635 nm fluorescence scan (AID 1106).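 Note: score merges emission near 667 nm with signal to noise over three replicate slides.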 The following applies: DKK1 binding, higher = more signal.
In test [10] the test system is Inhibin beta A chain (activin A). Nature of the test: INHBA (activin A) binders on microarrays, primary screen, biochemical, small-molecule microarray, 635 nm fluorescence scan (AID 1107).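 Note: mouse activin A protein probed at 4.33 µg/mL on printed slides; score merges bound-protein fluorescence near 667 nm with spot signal-to-noise.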 To be noted: small-molecule microarray binding, higher = more signal.
Test [11] relates to Human papillomavirus type 1a protein E7 (residues 44-93). Nature of the test: HPV1a E7 fragment binders on microarrays, primary screen, biochemical, small-molecule microarray, residues 44-93, 635 nm fluorescence (AID 1108).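 Note: E7 fragment applied at 1 µg/mL in TBST for 1 h at 4 C; score combines spot fluorescence with its signal to noise ratio.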 To be noted: small-molecule microarray binding, fluorescence 635 nm; higher = more signal.
Test [12] can be described thus: modulators of HCV replicon luciferase signal, primary screen, HCV replication inhibitor project, Huh7 cells, luciferase reporter (AID 1109).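 Note: huh7 hepatoma cells harbouring a luciferase neomycin HCV replicon reporter; luciferase luminescence as measure of HCV replicon replication; test concentration not given here.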 The following applies: 48 h, higher = more signal. (Replicon systems follow genome replication, usually without infectious particles.)
The target of test [13] is Left-right determination factor 2 (Homo sapiens) (UniProt O00292). Put plainly: LEFTY2 binders on small-molecule microarrays, primary screen, biochemical, small-molecule microarray, 635 nm fluorescence scan (AID 1110). To be noted: LEFTY2 binding, higher = more signal.
The target in test [14] is Calmodulin-1 (Homo sapiens) (UniProt P0DP23). Nature of the test: CALM1 binders on microarrays, EGTA buffer, profiling panel, biochemical, small-molecule microarray, Cy5-labelled CALM1 (AID 1111).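 Note: labelled calmodulin applied in Tris saline Tween buffer holding calcium plus EGTA and DTT.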 To be noted: Cy5-CALM1 binding fluorescence, higher = more signal.
Test [15] has the same target. Nature of the test: calcium-bound CALM1 binders on microarrays, profiling panel, artefact control for SMM control-protein annotation, biochemical, small-molecule microarray, Cy5-labelled CALM1, plus calcium (AID 1112).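 Note: score merges spot fluorescence with signal to noise from triplicate slides.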 To be noted: Cy5-CALM1 binding fluorescence, higher = more signal.
A short description of test [16]: small-molecule microarray binders of probe aWnt5a, primary screen, biochemical, biotinylated probe, 635/667 nm fluorescence (AID 1113).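 Note: score merges 667 nm fluorescence intensity with signal-to-noise per printed feature.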 To be noted: higher = more signal.
Test [17] can be described thus: small-molecule microarray binders of probe aShh, primary screen, biochemical, biotinylated probe, 635/667 nm fluorescence (AID 1114).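 Note: probe is biotin-labelled aShh protein from a stem cell growth factor screen; measures binding of labelled protein to compounds printed on the slide; score merges feature fluorescence at 667 nm with signal-to-noise.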 The following applies: higher = more signal.
Test [18] in a line: small-molecule microarray binders of probe aNog, primary screen, biochemical, biotinylated probe, 635/667 nm fluorescence (AID 1115).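 Note: probe is biotinylated aNog protein used at 0.15 µg/mL for 1 h at 4 C; z-score combines 667 nm fluorescence of each spot with its signal to noise.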 To be noted: higher = more signal.
Test [19] addresses Torsin-1A-interacting protein 1 (Homo sapiens) (UniProt Q5JTV8). Put plainly: LAP1 binders from COS7 cell lysate, primary screen, small-molecule microarray, 635/667 nm fluorescence (AID 1116). To be noted: COS7-hLAP1 lysate binding, 635 nm fluorescence, higher = more signal.
Test [20] has as its target Alpha-bungarotoxin (Bungarus multicinctus) (UniProt P60615). Nature of the test: alpha-bungarotoxin binders on microarray, profiling panel, artefact control for SMM control protein annotation, biochemical, small-molecule microarray, Alexa647 label, 635/667 nm fluorescence (AID 1117). The following applies: alpha-BTX-A647 binding fluorescence, higher = more signal.

The structures appear in SMILES notation. Active and inactive are the calls of the source.

Chain of Epidermal growth factor receptor (Homo sapiens) (P00533 whole entry, looked up): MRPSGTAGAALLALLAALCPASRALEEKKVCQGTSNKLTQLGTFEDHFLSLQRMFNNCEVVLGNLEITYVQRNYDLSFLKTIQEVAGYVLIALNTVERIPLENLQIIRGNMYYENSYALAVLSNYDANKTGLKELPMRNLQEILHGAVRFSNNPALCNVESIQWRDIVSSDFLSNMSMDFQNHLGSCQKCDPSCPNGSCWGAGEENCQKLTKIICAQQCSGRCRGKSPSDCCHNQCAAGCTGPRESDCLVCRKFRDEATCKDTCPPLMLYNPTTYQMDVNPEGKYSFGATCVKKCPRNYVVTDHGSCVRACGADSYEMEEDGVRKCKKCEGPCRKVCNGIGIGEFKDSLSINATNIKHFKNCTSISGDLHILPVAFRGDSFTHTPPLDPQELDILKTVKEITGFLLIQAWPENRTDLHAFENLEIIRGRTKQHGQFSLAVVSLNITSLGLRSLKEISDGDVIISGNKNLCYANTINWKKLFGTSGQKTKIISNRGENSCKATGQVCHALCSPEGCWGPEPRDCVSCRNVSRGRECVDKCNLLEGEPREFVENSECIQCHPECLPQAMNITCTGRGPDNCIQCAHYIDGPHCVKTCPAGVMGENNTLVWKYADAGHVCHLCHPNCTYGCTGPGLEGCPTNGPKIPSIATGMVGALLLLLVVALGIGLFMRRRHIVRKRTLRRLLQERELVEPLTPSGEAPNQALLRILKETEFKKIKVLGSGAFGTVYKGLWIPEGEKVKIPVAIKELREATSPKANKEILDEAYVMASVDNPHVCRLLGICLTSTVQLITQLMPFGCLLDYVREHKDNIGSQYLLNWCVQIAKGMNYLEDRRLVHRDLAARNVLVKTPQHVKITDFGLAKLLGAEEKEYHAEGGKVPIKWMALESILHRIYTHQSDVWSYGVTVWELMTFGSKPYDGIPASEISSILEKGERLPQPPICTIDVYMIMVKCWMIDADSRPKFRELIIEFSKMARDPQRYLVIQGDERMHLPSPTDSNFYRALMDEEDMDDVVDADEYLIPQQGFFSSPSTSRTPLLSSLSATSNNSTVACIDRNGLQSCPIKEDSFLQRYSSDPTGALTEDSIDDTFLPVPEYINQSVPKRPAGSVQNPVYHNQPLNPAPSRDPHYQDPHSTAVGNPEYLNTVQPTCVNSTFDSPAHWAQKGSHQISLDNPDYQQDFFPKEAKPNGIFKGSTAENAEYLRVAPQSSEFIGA
Chain of Alpha-bungarotoxin (Bungarus multicinctus) (P60615 whole entry, looked up): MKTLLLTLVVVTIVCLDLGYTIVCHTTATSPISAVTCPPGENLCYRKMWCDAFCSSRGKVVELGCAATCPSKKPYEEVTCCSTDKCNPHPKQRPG
Chain of Torsin-1A-interacting protein 1 (Homo sapiens) (Q5JTV8 whole entry, looked up): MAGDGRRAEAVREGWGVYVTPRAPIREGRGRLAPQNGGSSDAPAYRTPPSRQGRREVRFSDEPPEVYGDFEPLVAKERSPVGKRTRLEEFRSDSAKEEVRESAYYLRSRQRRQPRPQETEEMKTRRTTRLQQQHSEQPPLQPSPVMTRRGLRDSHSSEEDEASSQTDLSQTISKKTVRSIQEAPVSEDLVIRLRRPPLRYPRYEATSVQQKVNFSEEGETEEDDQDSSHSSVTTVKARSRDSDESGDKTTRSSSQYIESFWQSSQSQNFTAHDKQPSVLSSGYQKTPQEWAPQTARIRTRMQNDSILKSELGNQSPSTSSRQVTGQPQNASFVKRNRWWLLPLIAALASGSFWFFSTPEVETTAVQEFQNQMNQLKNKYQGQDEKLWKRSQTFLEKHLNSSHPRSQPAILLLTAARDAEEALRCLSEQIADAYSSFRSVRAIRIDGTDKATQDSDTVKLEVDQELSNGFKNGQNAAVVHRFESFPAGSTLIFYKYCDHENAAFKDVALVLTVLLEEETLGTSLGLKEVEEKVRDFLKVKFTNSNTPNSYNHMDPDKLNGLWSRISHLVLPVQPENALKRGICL
Chain of Fibroblast growth factor 10 (Homo sapiens) (O15520 whole entry, looked up): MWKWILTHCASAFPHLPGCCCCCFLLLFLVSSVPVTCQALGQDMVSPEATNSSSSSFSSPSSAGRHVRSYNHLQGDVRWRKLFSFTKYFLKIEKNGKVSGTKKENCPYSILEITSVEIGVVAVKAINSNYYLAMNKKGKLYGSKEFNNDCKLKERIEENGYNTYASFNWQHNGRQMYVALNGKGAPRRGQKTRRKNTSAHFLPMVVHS
Chain of Left-right determination factor 2 (Homo sapiens) (O00292 whole entry, looked up): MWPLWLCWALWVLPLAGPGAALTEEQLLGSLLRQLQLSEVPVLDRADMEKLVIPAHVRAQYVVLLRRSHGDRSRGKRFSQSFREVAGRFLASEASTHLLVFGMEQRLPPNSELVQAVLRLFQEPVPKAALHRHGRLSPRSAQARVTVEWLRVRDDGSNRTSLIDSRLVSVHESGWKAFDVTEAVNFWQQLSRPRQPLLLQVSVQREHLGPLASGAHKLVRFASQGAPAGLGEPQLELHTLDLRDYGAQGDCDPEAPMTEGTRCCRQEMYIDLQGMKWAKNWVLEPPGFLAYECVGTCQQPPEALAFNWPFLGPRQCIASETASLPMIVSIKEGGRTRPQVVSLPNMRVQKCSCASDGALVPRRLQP
Chain of Follistatin-related protein 3 (Homo sapiens) (O95633 whole entry, looked up): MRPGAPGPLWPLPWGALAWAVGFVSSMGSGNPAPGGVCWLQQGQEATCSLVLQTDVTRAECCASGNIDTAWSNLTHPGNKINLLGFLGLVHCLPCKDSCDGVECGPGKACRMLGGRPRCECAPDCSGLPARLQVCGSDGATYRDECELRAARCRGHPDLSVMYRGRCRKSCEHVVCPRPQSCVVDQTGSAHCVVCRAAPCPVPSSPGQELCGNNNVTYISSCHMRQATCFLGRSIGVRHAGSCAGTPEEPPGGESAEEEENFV
Chain of Dickkopf-related protein 1 (Homo sapiens) (O94907 whole entry, looked up): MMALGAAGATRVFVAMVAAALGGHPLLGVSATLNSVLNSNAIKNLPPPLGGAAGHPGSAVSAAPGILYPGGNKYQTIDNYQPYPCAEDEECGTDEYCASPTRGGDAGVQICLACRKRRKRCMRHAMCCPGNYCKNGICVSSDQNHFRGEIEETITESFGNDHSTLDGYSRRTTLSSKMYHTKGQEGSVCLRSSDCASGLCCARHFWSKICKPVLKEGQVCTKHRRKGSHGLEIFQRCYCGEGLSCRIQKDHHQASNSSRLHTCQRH

Turning to `C=CCC(OC(C)=O)[C@@H]1[C@@H](N(Cc2cccc3ccccc23)C(=O)c2cccc3ccccc23)c2cc(OCCCO)ccc2N1C(=O)c1ccc2ccccc2n1` (stereo not given in full), the composite z-score in test [1] was -0.0758; in [2] it was -0.095; in test [3], 0.181; in test [5], 0.635; in [6] it was 0.0702; in [7], -0.0538. Also, the composite z-score in [8] is 0.256; in test [9] it was -0.501; in test [10], 1.45; in test [11] it was -0.316; in test [13], 0.146; in test [14], -0.301. Moreover, the composite z-score in test [15] was 0.117; in [16], -0.208; in test [17] it was -0.138; in test [18], 0.151; in test [19], -0.117; in test [20] it was -0.198. For the same compound, the z-score in [4] is -0.202 (inactive); in test [12] it was 1.21.
As for `COC(=O)c1c(CC[C@@H](CO)NC(=O)N[C@@H](Cc2ccccc2)Cn2cc(C3(O)CCCCC3)nn2)oc(C(C)=O)c1C(=O)OC`, the composite z-score in [1] was 0.893; in [2], -0.27; in [3] it was -0.328; in [5], 1.31; in [6] it was 0.819; in test [7], 0.346. Also, the composite z-score in test [8] was found to be 0.873; in [9], 0.514; in test [10] it was 0.382; in test [11], 1.28; in [13] it was 0.693; in test [14], 0.267. The composite z-score is -0.36 in [15]; -0.096 in [16]; -0.142 in [17]; -0.449 in test [18]; 0.639 in test [19]; 0.519 in test [20]. The results for the z-score in test [4] and in test [12] were -2.62 (inactive) and -1.47, respectively.
As to `COCCOC(=O)N1C(=O)[C@@]2(c3cc(C#Cc4ccc(OC)cc4)ccc31)[C@H](C(=O)N1CCN(c3ncccn3)CC1)[C@H]1C(=O)O[C@H](c3ccccc3)[C@H](c3ccccc3)N1[C@@H]2c1ccc(O)cc1`, the composite z-score was -0.12 in test [1]; -0.138 in test [2]; 0.0953 in test [3]; -0.0132 in [5]; -0.0617 in test [6]; -0.026 in [7]. The composite z-score is 0.246 in test [8]; 0.37 in test [9]; -0.0611 in test [10]; 0.519 in test [11]; 0.0473 in [13]; 0.958 in [14]. In addition, the composite z-score in [15] was 0.217; in [16], -0.207; in [17], -0.138; in test [18] it was -0.366; in [19], 0.135; in test [20], 0.107. The values for the z-score in [4] and in test [12] were -0.772 (inactive) and -1.39, respectively.
On to `COc1ccc([Si](C)(C)[C@H]2[C@H](CC(=O)N(CCO)Cc3ccccc3)O[C@@]3(C(=O)N(Cc4cccc(N5CCC5=O)c4)c4ccccc43)[C@@H]2C)cc1`, for which the composite z-score in [1] came out at 1.32; in test [2], 0.122; in test [3], 0.0014; in [5], 0.697; in test [6], 0.599; in test [7], 0.4. For the same compound, the composite z-score in [8] was 0.893; in [9], 0.696; in [10], 0.928; in [11], 0.784; in [13], 0.829; in test [14], 0.64. Moreover, the composite z-score in [15] is -0.173; in test [16] it was -0.1; in test [17], -0.0793; in test [18] it was -0.0311; in test [19], 0.059; in [20], 1.03. Besides, the z-score in test [4] is -2.18 (inactive); in test [12] it was -3.85.
Consider `COCCOC(=O)N1C(=O)[C@@]2(c3cc(C#CCNC(N)=O)ccc31)[C@H](c1ccc(OCCO)cc1)N1[C@H](c3ccccc3)[C@H](c3ccccc3)OC(=O)[C@H]1[C@@H]2C(=O)N1CCc2cc(OC)c(OC)cc2C1`, for which the composite z-score was 0.719 in [1]; 0.208 in test [2]; 0.676 in test [3]; 0.921 in [5]; 0.0059 in [6]; 0.803 in [7]. Moreover, the composite z-score in test [8] turned out to be 1.17; in test [9], 0.455; in test [10] it was 0.959; in test [11], 0.901; in test [13] it was 0.603; in test [14], 0.243. The composite z-score in [15] is 0.273; in test [16], -0.148; in [17], -0.0035; in [18] it was -0.0428; in test [19] it was 0.743; in test [20], 0.664. Besides, the z-score in test [4] is 0.911 (inactive); in [12] it was -0.966.
In the case of `COC(=O)[C@@]1(Cc2ccccc2N=[N+]=[N-])COC(c2ccc(OCCCO)cc2)=N1`, the composite z-score in test [1] is 1.48; in [2] it was 0.89; in [3] it was 1.26; in test [5], 0.0938; in [6] it was 0.478; in test [7], -0.3. The composite z-score in test [8] was -0.0373; in [9], -0.349; in test [10], 1.52; in test [11], 1.02; in [13], -0.675; in [14], 0.238. Besides, the composite z-score was 0.0554 in [15]; -0.15 in test [16]; 0.333 in test [17]; 0.0531 in test [18]; 0.852 in test [19]; 1.4 in [20]. Moreover, the z-score in test [4] is -0.127 (inactive); in test [12], -0.0499.

Source of the values: PubChem BioAssay.
